{"source": "PubChem BioAssay AID1578", "about": "(Sanford-Burnham Center for Chemical Genomics, 2009)", "note": "Out of some 290,000 compounds screened, about 3,000 (1%) were called active. This excerpt belongs to a sample that is enriched for actives. Values without a mark were called inactive. Cut-off read from the data, not from the text of the source: active = inhibition mostly above about 36% (no sharp cut-off); inactive = mostly below about 34%.", "data": [{"experiment": "NOD1 signaling inhibitors, primary screen, cell-based, luminescence, uHTS (AID 1578);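 note: HEK-293T reporter cells stimulated with the NOD1 agonist gamma-tri-DAP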", "details": "NOD1-driven NF-kB luciferase reporter cells, at 4 µM, hits give high values", "values": [{"smiles": "O=C(/C=C/NCc1cccnc1)C(F)(F)C(F)(F)F", "inhibition": "-53%"}, {"smiles": "COc1ccccc1N1CCN(C(=O)CCCNC(=O)Cn2cnc3sc(C)c(C)c3c2=O)CC1", "inhibition": "17.8%"}, {"smiles": "O=C1Nc2cccnc2N(C(=O)CCl)c2ccccc21", "inhibition": "50.5% (active)"}, {"smiles": "CN1C=CC(=C2C(=O)c3ccccc3C2=O)C=C1", "inhibition": "-58.3%"}, {"smiles": "Cc1ccc(-c2nnc(OCc3cccnc3)c3ccccc23)cc1", "inhibition": "-11.3%"}, {"smiles": "Cc1cc(OCC(=O)NCCN2CCOCC2)cc(C)c1Cl", "inhibition": "84.9% (active)"}, {"smiles": "Cc1cccc(N/C(=N/S(=O)(=O)c2ccccc2)c2ccccc2)n1", "inhibition": "-38%"}, {"smiles": "Cc1nc(N2CCOCC2)nc(OCCN(C)C)c1[N+](=O)[O-]", "inhibition": "-6.3%"}, {"smiles": "CCNC(=S)N(CCc1c(C)[nH]c2ccc(Cl)cc12)Cc1cccnc1", "inhibition": "11.3%"}, {"smiles": "CCOC(=O)c1c(CN2CCN(C)CC2)n(-c2ccccc2)c2cc(Br)c(O)cc12", "inhibition": "-4%"}, {"smiles": "CCc1ccc(NC(=O)c2cc(CC(C)C)on2)cc1", "inhibition": "-39.3%"}, {"smiles": "CCOc1ccc(C(=O)Nc2nnc(S(=O)(=O)N3CCCCC3)s2)cc1", "inhibition": "2.6%"}, {"smiles": "CNc1ccc(/C=C2\\CSc3ccccc3C2=O)cc1[N+](=O)[O-]", "inhibition": "73.4% (active)"}, {"smiles": "CC1CC(C)CN(S(=O)(=O)c2ccc(Oc3ccc([N+](=O)[O-])cc3)cc2)C1", "note": "(centres undefined)", "inhibition": "36.9%"}, {"smiles": "CCOc1ccc(N=Nc2ccc(O)c3ncccc23)cc1", "inhibition": "25.7%"}, {"smiles": "COc1ccccc1NC(=S)N(CCN1CCOCC1)Cc1ccccc1F", "inhibition": "-31.9%"}, {"smiles": "Cc1cc(C)cc(OCC(=O)Nc2ccncc2)c1", "inhibition": "30.1%"}, {"smiles": "O=C(NCCc1ccccc1)C1(S(=O)(=O)c2ccc(Cl)cc2)CC1", "inhibition": "7.4%"}, {"smiles": "O=C(Sc1nnc(-c2ccccc2)o1)N1c2ccccc2Sc2ccccc21", "inhibition": "-37.4%"}, {"smiles": "CSc1nc2c(c(=O)[nH]1)CCCC2", "inhibition": "-21.3%"}, {"smiles": "Cc1cc(C)n(C(=O)/C(C#N)=N/Nc2cc(Cl)cc(Cl)c2)n1", "inhibition": "40.4% (active)"}, {"smiles": "Cc1sc2ncnc(NC3CCN(Cc4ccccc4)CC3)c2c1C", "inhibition": "42.7%"}, {"smiles": "O=C(CCC(=O)Nc1cc(C(F)(F)F)ccc1Cl)N/N=C\\c1cc([N+](=O)[O-])ccc1O", "inhibition": "3%"}, {"smiles": "COc1cscc1C(N)=O", "inhibition": "6.7%"}, {"smiles": "Cc1ccc(NC(=O)C2CCC(CNC(=O)[C@@H]3Cc4ccccc4CN3)CC2)cc1", "note": "(some centres undefined)", "inhibition": "-2.3%"}, {"smiles": "COc1ccc(CNC(=O)CN(Cc2ccc(Cl)cc2)C(=O)c2csnn2)cc1", "inhibition": "-9%"}, {"smiles": "O=C(CCCN1C(=O)/C(=C\\c2cccs2)SC1=S)Nc1ccccn1", "inhibition": "4.3%"}, {"smiles": "Cn1c(=O)c2c(nc(SCc3ccccc3F)n2C)n(C)c1=O", "inhibition": "24%"}, {"smiles": "COc1cc(NC(=O)CN2CCCCC2)c(C)cc1[N+](=O)[O-]", "inhibition": "-16.1%"}, {"smiles": "CCCCNC(=S)N/N=C1\\C(=O)c2cccc3cccc1c23", "inhibition": "-56.3%"}, {"smiles": "CN(Cc1ccccc1)c1nc(N)c([N+](=O)[O-])c(Nc2cccc(F)c2)n1", "inhibition": "-10.7%"}, {"smiles": "Cc1ccc(C(=O)CSc2nnc(-c3ccccc3N)n2C)cc1", "inhibition": "101% (active)"}, {"smiles": "CCCCCCS(=O)Cc1ccccc1", "note": "(centres undefined)", "inhibition": "-9.9%"}, {"smiles": "Cc1ccc(C)c(C(C)NC(=S)NCc2ccc(F)cc2)c1", "note": "(centres undefined)", "inhibition": "52.6% (active)"}, {"smiles": "CCC(C)(C)c1ccc(OCCCC[n+]2ccc(C)cc2)c(C(C)(C)CC)c1", "inhibition": "43.7%"}, {"smiles": "CCS(=O)(=O)c1ccc(OC)c(N=Nc2ccc(O)c3ncccc23)c1", "inhibition": "24.1%"}, {"smiles": "CCOc1ccc(C(=O)OCc2nnc(-c3cccs3)o2)cc1OC", "inhibition": "-3.4%"}, {"smiles": "Cc1ccc(S[C@@H](CCN2CC[C@H](O)CCC2=O)c2ccccc2)cc1", "inhibition": "-12.3%"}, {"smiles": "COc1cc(SC)ccc1C(=O)Nc1nc(C)cc(C)n1", "inhibition": "-19.1%"}, {"smiles": "COc1ccccc1N1Cc2ccc(OC)c(OC)c2C1=O", "inhibition": "-5.2%"}, {"smiles": "Cc1cc(-n2c(C)cc(C(=O)CN3C(=O)NC4(CCCC4)C3=O)c2C)no1", "inhibition": "-20.6%"}, {"smiles": "COc1ccc(/C=N/NC(=O)c2cc(C(C)(C)C)[nH]n2)cc1COc1ccc(F)cc1F", "inhibition": "44.1% (active)"}, {"smiles": "CCCCNC(=O)c1cc2c(=O)n(CC)c3ccccc3c2s1", "inhibition": "-5.9%"}, {"smiles": "CCOC(=O)Cc1csc(NC(=O)c2sc3nc4cc(C)ccc4cc3c2N)n1", "inhibition": "-55.6%"}, {"smiles": "Cc1ccc(C(=O)CSc2nnc3c4ccccc4nc(C(C)(C)C)n23)cc1", "inhibition": "92.5% (active)"}, {"smiles": "c1coc(-c2nc(-c3ccncc3)no2)c1", "inhibition": "-24.6%"}, {"smiles": "CN1C(=O)/C(=C\\c2ccccc2)Sc2ccc(C(=O)N3CCN(c4ccccn4)CC3)cc21", "inhibition": "46.8%"}, {"smiles": "Cc1cc(C(=O)N/N=C/c2c(C)nn(-c3ccccc3)c2Cl)n[nH]1", "inhibition": "-4.6%"}, {"smiles": "CCOC(=O)N1CCN(C(=O)c2cn(C)c3ccc(S(=O)(=O)N4CCOCC4)cc3c2=O)CC1", "inhibition": "-11%"}, {"smiles": "c1ccc(-c2nnsc2Sc2ccccn2)cc1", "inhibition": "-52.7%"}, {"smiles": "COc1ccc(C(=O)/C=C/C(=O)N(CC(=O)NC2CCCCC2)CC2CCCO2)c(O)c1", "note": "(centres undefined)", "inhibition": "68.4% (active)"}, {"smiles": "CCN(CC)S(=O)(=O)c1cc(NC(=O)COC(=O)c2ccc(NC(=O)CC#N)cc2)ccc1C", "inhibition": "-16.4%"}, {"smiles": "O=C(N/N=C/c1ccccn1)c1ccccc1", "inhibition": "-39%"}, {"smiles": "Cc1ccc(-c2nc(-c3ccccn3)no2)cc1Cl", "inhibition": "71.4% (active)"}, {"smiles": "O=C(/C=C\\Nc1ccc2c(c1)OCO2)c1ccc2c(c1)OCO2", "inhibition": "-48.7%"}, {"smiles": "Cc1ccc2[nH]c3c(c2c1)CCCC3NC(=O)CCl", "note": "(centres undefined)", "inhibition": "70% (active)"}, {"smiles": "COc1ccc(-c2nnc(-c3cccnc3)o2)cc1OC", "inhibition": "-21.1%"}, {"smiles": "Cc1nc2c(ccc3nc(NC(=O)Cc4ccccc4)sc32)s1", "inhibition": "-51.4%"}, {"smiles": "O=C(CN1CCN(S(=O)(=O)N2CCCCCC2)CC1)Nc1ccc(Br)cc1", "inhibition": "-32.9%"}, {"smiles": "Cc1n(Cc2ccccc2)c2ccccc2[n+]1Cc1ccccc1", "inhibition": "19.4%"}, {"smiles": "COc1ccccc1-n1cc(-c2ccc(Br)cc2)[nH]c1=S", "inhibition": "-0.3%"}, {"smiles": "C/C(CC(=O)NC(C)(C)C)=N\\NC(=O)COc1ccc(C)cc1Br", "inhibition": "-14%"}, {"smiles": "Nc1nnc(/C=C/c2ccccc2)s1", "inhibition": "-41.9%"}, {"smiles": "CCOc1ccc(OCc2cccc(C(=O)N(CC)CC)c2)cc1", "inhibition": "-59.7%"}]}]}
